Results on eight compounds are retold here after PubChem BioAssay (NCI).

Common to all, as to test: NCI-60 one-dose screen, 48 h (100 = growth as untreated, 0 = no growth, -100 = all killed)
Holding throughout (settings): 10 µM unless noted

Test [1] deals with SR leukemia.
Test [2] relates to RPMI-8226 leukemia.
In test [3] the test system is OVCAR-8 ovarian.
The subject of test [4] is OVCAR-5 ovarian.
Test [5] has as its system OVCAR-4 ovarian.
For test [6], the system named is SK-OV-3 ovarian.
Test [7] has as its system IGROV1 ovarian.
Test [8] concerns OVCAR-3 ovarian.
Test [9] concerns HS 578T breast.
For test [10], the system named is NCI/ADR-RES ovarian.
For test [11], the system named is T-47D breast.
The test system of test [12] is BT-549 breast.
Test [13] has as its system MDA-MB-435 melanoma.
The subject of test [14] is SW-620 colon.
Test [15] relates to MCF7 breast.
The subject of test [16] is HCT-116 colon.
In test [17] the test system is HCC-2998 colon.
The subject of test [18] is KM12 colon.

Compounds without any hit were thinned out: in the full panel of roughly 83,000, 20% have a hit.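 Percent growth is the endpoint: 0 to 100 indicates growth inhibition (40 means 60% inhibition), 0 means no net growth, and negative values indicate cell death.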 A number with no mark means an inactive call. Calls of active or inactive are those of the source. The calls were made as follows: active = growth percent below 10; inactive = the rest.

On to `O=S(=O)(c1ccc(NCSc2nc3ccccc3s2)cc1)c1ccc(NCSc2nc3ccccc3s2)cc1`, for which the growth in [1] is 83.4%; in test [2] it was 92.1%; in test [3] it was 96.8%; in [4] it was 107%; in test [5], 117%; in [6] it was 71.3%. In addition, the growth in test [7] is 97%; in [8], 97.7%; in [9] it was 90.6%; in test [10], 102%; in test [11], 63.9%; in test [12], 87.5%. For the same compound, the growth in test [13] was 112%; in [14], 100%; in [15], 97.5%; in test [16] it was 86.5%; in test [17] it was 95.5%; in test [18], 102%.

`CNC(=O)c1cc(Oc2ccc3nc(NC(=O)NC(C)C)sc3c2)ccn1`: the growth in test [1] was 30.4%; in test [2], 73.2%; in [3], 88.4%; in [4], 117%; in test [5], 77.8%; in test [6], 87%. Also, the growth in test [7] is 86.7%; in test [8], 97.4%; in test [9], 74.6%; in [10], 65%; in [11], 64.3%; in test [12], 86.5%. Moreover, the growth in [13] was 0.517% (active); in [14], 53.2%; in [15], 53.9%; in [16], 57.7%; in [17], 79.3%; in test [18] it was 39.3%.

For the compound `C[C@H]1c2ccccc2CN1CCCOc1cc2c(cc1OCC1CC1)C1(CCCC1)C(N)=N2`, the growth is 13.8% in test [1]; 17.6% in test [2]; 65.9% in [3]; 70.5% in test [4]; 48.8% in test [5]; 90.2% in test [6]. The growth was 54.8% in [7]; 76.9% in test [8]; 56% in test [9]; 68% in test [10]; 0.245% (active) in test [11]; 78% in test [12]. For the same compound, the growth was 36.4% in test [13]; 15% in test [14]; 22.5% in test [15]; 7.48% (active) in test [16]; -55.3% (active) in [17]; 49.6% in test [18].

For the compound `CN(CCNc1ccc(C(=N)N)cc1)c1ccc(C(=N)N)cc1`, the growth in test [1] is 66.7%; in test [2] it was 72.2%; in [3], 80.8%; in test [4], 92%; in test [5], 96.2%; in [6], 119%. Also, the growth in test [7] is 36.7%; in test [8], 91.4%; in test [9], 101%; in test [10], 97.1%; in test [11], 126%; in test [12], 102%. Besides, the growth was 92.6% in [13]; 98.6% in [14]; 116% in [15]; 101% in [16]; 99.6% in [17]; 86.2% in test [18].

For the compound `C#Cc1cccc(Nc2nc(Cl)nc3cc(NC(=O)CCl)ccc23)c1`, the growth is -39.7% (active) in [1]; -47.6% (active) in test [2]; -23.9% (active) in test [3]; -92% (active) in [4]; -66.4% (active) in test [5]; -18.9% (active) in test [6]. The growth in test [7] is -59.8% (active); in test [8], -88.1% (active); in [9] it was -14% (active); in test [10] it was -14.4% (active); in test [11], -44.7% (active); in test [12] it was -89.3% (active). Besides, the growth is -76.7% (active) in [13]; -77.8% (active) in [14]; -49.5% (active) in test [15]; -90.1% (active) in test [16]; -84% (active) in test [17]; -62.5% (active) in test [18].

For the compound `O=C1CCC(C(=O)N/N=C/c2ccc([N+](=O)[O-])cc2)N1` (centres undefined), the growth in [1] is 113%; in [2] it was 100%; in test [3] it was 101%; in test [4], 105%; in test [5], 104%; in [6], 105%. In addition, the growth was 100% in test [7]; 105% in test [8]; 98.8% in [9]; 103% in test [10]; 99.2% in test [11]; 106% in [12]. For the same compound, the growth in [13] is 102%; in test [14], 105%; in test [15], 94.8%; in [16], 105%; in test [17], 95.3%; in test [18], 105%.

Take `Cc1ccccc1NC(=O)c1sc2nc3c(cc2c1N)CCCC3`: the growth in [1] is 14.3%; in test [2], 21.3%; in test [3] it was 29.7%; in test [4] it was 81.6%; in test [5], 61.8%; in test [6], 25.1%. Further, the growth in [7] was 57%; in test [8] it was 11.3%; in test [9], 55.8%; in [10], 26.5%; in test [11], 29.6%; in test [12], 63.5%. The growth in test [13] was -18.4% (active); in [14], 19.2%; in [15] it was 13.3%; in [16], 29%; in [17] it was 64.8%; in [18], 25.2%.

With `N/C(=N\c1nc2ccccc2s1)NC(=O)Nc1ccccc1`, the growth was 15.7% in test [1]; 7.59% (active) in test [2]; 41% in test [3]; 51.7% in [4]; 73.8% in test [5]; 51% in test [6]. Moreover, the growth is 58.8% in test [7]; 28.4% in test [8]; 27.8% in test [9]; 17.6% in test [10]; 39.4% in test [11]; 49.5% in [12]. Moreover, the growth in [13] is 2.22% (active); in [14], 24.7%; in test [15] it was 16.6%; in test [16] it was 17.1%; in test [17], 62.7%; in test [18], 25.4%.
